Reference: PubChem BioAssay AID624288 (National Center for Advancing Translational Sciences (NCATS), 2012)
Among all 340,000 compounds or so, about 1,400 (0.41%) were called active. A call without a number means that no potency is given here. Not shown: some 4% with an inconclusive outcome. Calls follow the shape of the full dose curve; cell line not stated here. This excerpt belongs to a sample that is enriched for actives.

Test: qHTS for Antagonists of gsp, the Etiologic Mutation Responsible for Fibrous Dysplasia/McCune-Albright Syndrome: qHTS; also: nearly all actives have a fitted effect of over 65% in size
Details: gsp-mutant cells, cAMP HTRF, 30 min; series mostly up to 76.9 µM
Text: McCune-Albright syndrome (MAS) is a rare disease caused by somatic mutations in Gsgsp), a widely expressed protein central in signal transduction from G-coupled protein receptors (GPCRs). The disease symptoms are diverse, owing to the fact that the patients are mosaics with varying degrees of tissue involvement. Greater than 90% of the mutations in Gs in MAS occur at the R201 position and are equally divided between R201H and R201C. The R201 residue is central in the intrinsic GTPase activity of Gs and the H and C mutations lead to loss of, or impairment of, the GTPase activity. The intrinsic GTPase activity is necessary to terminate the interaction between Gs and adenylate cyclase, and to terminate the cAMP-mediated signaling of the given GPCR pathway. Thus, these activating mutations lead to ligand-independent activation of GPCR pathways. The tissue phenotype is determined by the role of Gs in the function of a given cell, and excess Gs/cAMP signaling in that cell. For example, pituitary somatotrophs overproduce growth hormone in a growth hormone releasing hormone-independent fashion, and gigantism/acromegaly ensues. Skeletal stem cells in the bone marrow behave as if they are under constant parathyroid hormone stimulation and fail to differentiate into osteoblasts and osteocytes, and proliferate as immature osteogenic cells and lead to the marrow fibrosis of fibrous dysplasia of bone. The goal of this project is to identify molecules with inhibitory activity at gsp mutations that will not only allow for in-depth study of the underlying molecular and cellular pathophysiology, but also serve as compounds from which drugs to treat FD/MAS can be developed NIH Chemical Genomics Center [NCGC] NIH Molecular Libraries Probe Centers Network [MLPCN] MLPCN Grant: IRP-FT-DE-2011-01 Assay Submitter (PI): Michael Collins, NIDCR
1.#Seed 2000 cells/well in 6 ul DMEM 10% FBS, 1% Pen/Strep, 0.5 mg/ml G418 2.#Incubate 16-24 hr at 37C, 5% CO2, 95% humidity 3.#Aspirate leaving 1 ul residual volume 4.#Dispense 5 ul/well DPBS + 1 mM CaCl2, 0.5 mM MgCl2, 0.05% BSA, 0.005% Tween 20 5.#Aspirate leaving 2 ul residual volume 6.#Dispense 23 nl/well compounds in DMSO 7.#Dispense 1 ul/well 300 uM Ro-20174 in DMEM 10% FBS 8.#Incubate 30 min at 37C, 5% CO2, 95% humidity 9.#Dispense 1.5 ul/well HTRF reagent: cAMP-d2 in lysis buffer 10.#Dispense 1.5 ul/well HTRF reagent: anti-cAMP antibody-K in lysis buffer 11.#Incubate 30 min at room temperature 12.#Detect HTRF signal using EnVision plate reader
Potency is read from the fitted curve at half-maximal effect.

SMILES | Potency
Cc1ccc(-n2c(-c3ccc([N+](=O)[O-])cc3)nc3ccccc3c2=O)cc1 | inactive
COc1cc(C(c2c(O)c3ccccc3oc2=O)c2c(C)n(C)n(-c3ccccc3)c2=O)ccc1O (stereo not given) | inactive
CC(=O)OC1C2(CC3N4C(=O)C5(CO)SSC4(CC31O)C(=O)N5C)OC(C)C(C)(C)C2=O (stereo not given) | inactive
CCC(=O)CC(c1ccc([N+](=O)[O-])cc1)c1c(O)c2ccccc2oc1=O (stereo not given) | 31.6 µM (active)
CC1=CC(=Cc2sc3ccccc3[n+]2C)C=C(C)O1 | 44.7 µM (active)
COC(=O)C1=C(c2c(C)noc2C)C[C@@H]2CC[C@H]1N2C(=O)NCc1ccc2c(c1)OCO2 | inactive
CC[C@H]1CN2CCc3cc(OC)c(OC)cc3[C@@H]2C[C@@H]1C[C@H]1NCCc2cc(OC)c(OC)cc21 | inactive
COc1ccc(-n2c(-c3ccccc3)nc3ccccc3c2=O)cc1 | inactive
C=CCn1c(O)c(/C=N/N2CCOCC2)c(=O)[nH]c1=S | inactive
CN(C)C(=O)NC(O)C(Cl)(Cl)Cl (stereo not given) | inactive
